Hits are enriched below; roughly 3.5% of the tested compounds scored in any of these assays.
Anthrax LF inh2: anthrax lethal factor protease inhibition; inhibition, % at 10 µM; AID 588501; multiplex microsphere protease cleavage assay, LF; P15917; actives 0.12% (n = 360,000)
Target sequence (P15917 whole entry, looked up): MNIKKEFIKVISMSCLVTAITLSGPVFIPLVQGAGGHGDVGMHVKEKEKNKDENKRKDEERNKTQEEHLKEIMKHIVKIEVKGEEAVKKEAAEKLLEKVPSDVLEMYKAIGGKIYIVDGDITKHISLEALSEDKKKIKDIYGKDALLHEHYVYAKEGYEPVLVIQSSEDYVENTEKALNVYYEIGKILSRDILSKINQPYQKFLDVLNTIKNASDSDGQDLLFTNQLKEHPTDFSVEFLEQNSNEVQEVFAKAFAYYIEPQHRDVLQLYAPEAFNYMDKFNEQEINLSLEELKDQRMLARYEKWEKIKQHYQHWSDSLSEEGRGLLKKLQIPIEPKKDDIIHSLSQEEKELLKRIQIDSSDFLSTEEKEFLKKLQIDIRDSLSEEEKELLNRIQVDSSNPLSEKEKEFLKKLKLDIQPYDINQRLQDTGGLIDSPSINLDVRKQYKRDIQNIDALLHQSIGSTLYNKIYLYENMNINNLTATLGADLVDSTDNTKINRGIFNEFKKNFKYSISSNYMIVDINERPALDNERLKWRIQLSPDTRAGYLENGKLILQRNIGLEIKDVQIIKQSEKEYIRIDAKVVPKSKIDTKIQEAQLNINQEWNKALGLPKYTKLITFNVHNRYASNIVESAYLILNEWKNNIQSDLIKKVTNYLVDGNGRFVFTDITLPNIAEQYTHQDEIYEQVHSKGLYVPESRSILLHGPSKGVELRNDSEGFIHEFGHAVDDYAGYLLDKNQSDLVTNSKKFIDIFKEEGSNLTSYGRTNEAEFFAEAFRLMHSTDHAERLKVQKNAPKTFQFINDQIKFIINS
BoNT-A LC inh2: BoNT A light chain protease inhibition; multiplex microsphere protease substrate cleavage, flow cytometry; inhibition, % at 10 µM; actives 0.17% (n = 360,000); AID 588499
BoNT F protease: BoNT F light chain protease inhibition; Multiplex microsphere protease cleavage assay, flow cytometry; inhibition, % at 10 µM; actives 0.22% (n = 360,000); AID 588497; in the data active means inhibition above about 35%, passing the limit was not always enough; inconclusive means no clear call, values can overlap the other calls
Bead autofluor: compound fluorescence in toxin protease inhibitor counterscreen | compound autofluorescence counterscreen, microsphere flow cytometry; hits give high values | fluorescence intensity (test concentration not listed) | actives 3.1% (n = 360,000); in the data active means fluorescence intensity above about 16000; inconclusive means no clear call, values can overlap the other calls
Large screens that a line does not name were inactive. Unless noted, no stated cut-off is given here; in the data, active means inhibition above about 30%; inconclusive means no clear call, values can overlap the other calls; inactive means below that.

O=C1N[C@@H](Cc2ccccc2)C(=O)N1CCN1CCOCC1	BoNT-A LC inh2 inconclusive, Bead autofluor 22937
Cc1ccc2ncc([N+](=O)[O-])n2c1	Bead autofluor 21684
Cc1cc2c(n1-c1ccc(C(N)=O)cc1)CC(C)(C)CC2=O	BoNT-A LC inh2 inconclusive, Bead autofluor 22230
O=C(NCCN1CCN(c2ccccc2Cl)CC1)Nc1ccccc1	none
CCOC(=O)c1cccc(NC(=O)CN(c2ccc(OC)cc2)S(=O)(=O)c2c(C)noc2C)c1	Bead autofluor 20239
Oc1c(C=C2N=c3ccccc3=N2)sc(=S)n1-c1ccc2ccccc2c1	none
O=C(COC(=O)[C@H](Cc1ccccc1)NS(=O)(=O)c1ccccc1F)NC1CCCCC1	Bead autofluor 18375
C=CCn1c(SCC(=O)Nc2cc(NC(C)=O)ccc2OC)nnc1-c1cccnc1	none
Cc1ccccc1NC(=O)Cn1nc(-c2ccccc2)nc1-c1ccccc1	Bead autofluor 16150
O=C(c1ccco1)N(Cc1ccccc1)Cc1ccccn1	none
C=CCn1c(SCC(=O)Nc2ccccc2OC)nnc1-c1ccccn1	Bead autofluor 16901
Cc1ccccc1-n1c(SCC(=O)N2CCN(c3ccccc3)CC2)nnc1-c1ccncc1	Bead autofluor 21220
COc1ccccc1C(=O)COC(=O)Cn1[nH]c(=O)c2ccccc2c1=O	none
COc1ccc(C2CC(=O)N3C(=C2C#N)SCC3(O)c2ccccc2)cc1 (stereo not drawn)	Bead autofluor 19377
COc1ccc(NC(=O)CCC(=O)OC(C(=O)c2ccccc2)c2ccccc2)cc1 (stereo not drawn)	Bead autofluor 20295
CC(=O)Nc1cccc(-n2nnc(SCC(N)=O)n2)c1	none
Cc1cc(C)n(-c2nc3ccccc3c(=O)n2OCc2ccc(Cl)cc2)n1	BoNT-A LC inh2 inconclusive, Bead autofluor 22331
O=C(NC(=S)Nc1ccccc1N1CCCC1)c1ccc(-c2cccc([N+](=O)[O-])c2)o1	BoNT-A LC inh2 inconclusive, Bead autofluor 19601
CCOC(=O)c1c(NC(C)=O)sc2c1CCC(C=NCCCN(CC)CC)=C2Sc1ccccc1	Anthrax LF inh2 31, BoNT-A LC inh2 68
COc1ccc(-c2nc3ccc(C(=O)NCC(OC)OC)cc3nc2-c2ccc(OC)c(OC)c2)cc1OC	none
O=C(NC1CCCc2ccccc21)C1CCN(c2nnc(-n3cccc3)s2)CC1 (stereo not drawn)	none
CCc1nnc(NC(=O)C2CCC(CNc3c(N4CCC(C)CC4)c(=O)c3=O)CC2)s1 (stereo not drawn)	none
COc1ccccc1NC(=O)CSc1nc(C)c2c(c1C#N)CCCC2	Bead autofluor 23495
CCN(CC)S(=O)(=O)c1ccc(C(C)NC(=O)C2CCCN2C(=O)c2cccs2)cc1 (stereo not drawn)	none
CCN(CC)CCNC(=O)C(C)c1nn(CC)c(=O)c2ccccc12 (stereo not drawn)	Bead autofluor 22461
C=CCNC(=O)C(=O)Nc1cc2c3c(c1)CCC(=O)N3CCC2	none
CCOc1ccccc1NC(=O)CN(c1cc(C)cc(C)c1)S(=O)(=O)c1c(C)noc1C	none
Brc1ccc(-n2c(SCc3nc4ccccc4[nH]3)nnc2-c2ccncc2)cc1	none
COC(=O)c1ccc2c(=O)[nH]c(CN3c4ccccc4CC3C)nc2c1 (stereo not drawn)	BoNT-A LC inh2 inconclusive, Bead autofluor 19519
CCOC(=O)C(CC)n1cnc2c(nnn2-c2ccc(OC)cc2)c1=O (stereo not drawn)	Bead autofluor 17635
COc1ccc(CCNC(=O)Nc2ccc3c(c2)c(=O)n(C)n3CC=C(C)C)cc1OC	none
CCOc1ccc(Cc2nnc(SCC(=O)Nc3c(C)cccc3C)[nH]c2=O)cc1	none
CCOC(=O)c1cc(-c2ccccc2)nc2nc(N(CC)CC)sc12	none
Cc1cc([N+](=O)[O-])nn1CC(=O)NNC(=S)Nc1ccc(Cl)cc1	Bead autofluor 23664
CCc1c(C)nc2cc(-c3ccccc3)[nH]n2c1=O	BoNT F protease 36
Cc1ccc(-c2nnn(CC(=O)Nc3ccccc3N3CCOCC3)n2)cc1	none
COc1ccc(Cl)cc1NC(=O)CN1C(=O)C(=O)N(C2CCCC2)C1=O	none
Cc1c(Cl)cccc1NC(=O)CN1CCC(C(O)(c2ccccc2)c2ccccc2)CC1	Bead autofluor 21085
COc1ccc(-c2nnn(CC(=O)N(C3CCCCC3)C(C)C(=O)NC3CCCC3)n2)cc1OC (stereo not drawn)	Bead autofluor 23408
Cc1ccsc1C=Nc1ccc(O)cc1	Bead autofluor 16460
Cc1ccc(S(=O)(=O)CCSc2ccc(C(F)(F)F)cn2)cc1	Anthrax LF inh2 inconclusive, BoNT F protease 36
CN(C(=O)COC(=O)CNC(=O)c1ccc2ccccc2c1)c1c(N)n(Cc2ccccc2)c(=O)[nH]c1=O	none
COc1ccccc1N1CCN(CC(O)COc2c(OC)cccc2OC)CC1 (stereo not drawn)	Bead autofluor 19582
Cc1cc(C)nc(N2CCC(C(=O)NCCc3ccc(F)cc3)CC2)n1	BoNT-A LC inh2 inconclusive, Bead autofluor 26052
CCN(CCCNC(=O)Cn1ncc2c([nH]c3ccc(C)cc32)c1=O)c1ccccc1	none
O=C(c1ccccc1)c1nc2ccccc2n(CCCn2c(=O)c(C(=O)c3ccccc3)nc3ccccc32)c1=O	Bead autofluor 16402
O=C(COC(=O)c1cnccn1)NCc1ccccc1Cl	none
COc1ccc2c(c1)CCC1(C)CC(=O)C(Br)=C21 (stereo not drawn)	none
COc1cc(CNCc2ccccn2)ccc1OCC(N)=O	none
COc1ccc(NC(=O)C2CCN(c3cc(-c4ccccc4)nc4ncnn34)CC2)cc1OC	BoNT-A LC inh2 inconclusive, Bead autofluor 20978
CC(=O)Nc1ccc(NC(=O)C(C)OC(=O)C23CC4CC(CC(Cl)(C4)C2)C3)cc1 (stereo not drawn)	none
COc1ccc(C(=O)NN)cc1COc1ccc(Br)cc1	Bead autofluor 19591
Cc1nn(C)c(Oc2cccc(C(F)(F)F)c2)c1C=O	none
CN(Cc1cccnc1)C(=O)c1cc(S(=O)(=O)Nc2ccccc2F)ccc1Cl	BoNT F protease inconclusive
C[C@@H]1CN([C@H](C)CO)C(=O)CCCn2nncc2CO[C@H]1CN(C)C(=O)NC1CCCCC1	none
COc1ccc(OCC(=O)OC2CCCN(C)C2)cc1 (stereo not drawn)	BoNT F protease inconclusive
COc1ccccc1/C=C/C(=O)NCC(=O)n1nc(C)cc1C	none
NS(=O)(=O)c1ccc(CCNC(=O)CCc2nc3sc4c(c3c(=O)[nH]2)CCCC4)cc1	Anthrax LF inh2 inconclusive
CC(=O)c1cc2cccc(OC3(C)CCN(Cc4ccc5ccccc5c4)C3)c2o1 (stereo not drawn)	none
N=c1c2c(-c3ccccc3)c(-c3ccccc3)n(Cc3ccccc3)c2ncn1CCO	BoNT-A LC inh2 inconclusive, Bead autofluor 22944
COc1ccccc1C1SCCN1S(C)(=O)=O (stereo not drawn)	none
CCOc1ccccc1N(CC(=O)Nc1ccccc1Br)S(=O)(=O)c1ccccc1	none
CCc1nc(Nc2ccc3c(c2)OCCO3)c2oc3ccccc3c2n1	Bead autofluor 17390
Cc1cc2n(n1)C(c1ccc3c(c1)OCO3)Nc1ccccc1-2 (stereo not drawn)	Bead autofluor 21039

Compound activity: PubChem, NMMLSC
